Results: PubChem BioAssay (NCI)
“And” between values parts separate entries of the source, which are not always exact repeats. Equal values may be shown once. About 83,000 compounds went through this panel and 20% of them were active in at least one assay; those are over-represented in the sample as a whole.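 Testing used 96-well plates and a 48-hour single-concentration exposure. Example: -40 means 40% of the starting cells died.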 Values without a mark were called inactive. The source made the active and inactive calls. The calls were made as follows: active = growth percent below 10; inactive = the rest.

These molecules were tested on MDA-MB-468 breast (assay: NCI-60 one-dose screen, 48 h (100 = growth as untreated, 0 = no growth, -100 = all killed)). Conditions: 10 µM unless noted.

Row | SMILES | growth
1 | COc1cccc(CCC2C(=O)CCCC2=O)c1 | 115%
2 | CCOC(=O)c1nnn(Cc2cc(=O)oc3ccc(O)cc23)c1C | 108%
3 | COc1cc(CNc2ccccc2C(=O)N2CCN(C(=O)c3cc(-c4cc(OC)c(OC)c(OC)c4)n4nc(-c5ccccc5)cc4n3)CC2)cc(OC)c1OC | 23.1%
4 | COc1cc2nc(-c3ccc(C(F)(F)F)cc3)cc(OCCN3CCCCC3)c2cc1OC | 93.6%
5 | COc1ccc(C2=NN(C(C)=O)C(c3cn(Cc4ccc(Cl)cc4)c4ccccc34)C2)cc1 (stereo not given) | 69.2%
6 | C/C=C(/C(=O)NC(N)=O)C(C)C | 117%
7 | C=C(C)[C@@H]1CC[C@]2(C(=O)O)CC[C@]3(C)[C@H](CC[C@@H]4[C@@]5(C)C[C@@H](CC#Cc6ccc(C(C)=O)s6)[C@H](O)C(C)(C)[C@@H]5CC[C@]43C)[C@@H]12 | 63.4%
8 | CCOP(=O)(OCC)OC[C@]12CCC(C)(C)C[C@H]1C1=CC[C@@H]3[C@@]4(C)C/C(=C\c5cccnc5)[C@H](OP(=O)(OCC)OCC)C(C)(C)[C@@H]4CC[C@@]3(C)[C@]1(C)CC2 | -0.445% (active)
9 | CCCCCCCCNC(=O)c1ccc(Cn2c(CCCC)nc3c(N)nc4ccccc4c32)cc1 | -72.6% (active)
10 | OCCOCC(F)(F)F | 106%
11 | COc1ccc(-c2cc(-c3cn(-c4cccc(Cl)c4)nc3-c3ccc(OC)cc3)on2)cc1 | 88.9%
12 | Nc1nc(N)c2c(n1)NC(c1ccc3c(c1)OCO3)CC(c1cccc(Nc3ccncc3)c1)=N2 (stereo not given) | 62.7%
13 | CCCCCCCCCCCC[S+](C)CC(=O)[O-] (stereo not given) | -53.1% (active)
14 | CCC(CC)NCC(C)(C)O | 104%
15 | COc1ccc(N)c(N)c1 | 84%
16 | CCCC(=O)c1cccs1 | 96.9%
17 | C=CCCC1(C)NC(=O)NC1=O (stereo not given) | 99.3%
18 | CCC1NC(=O)c2cc(S(N)(=O)=O)c(Cl)cc2N1 (stereo not given) | 107%
19 | CC(=O)NC1=C(C#N)C(c2ccccc2Cl)c2c(ccc3ccccc23)O1 (stereo not given) | 14%
20 | O=C(NCCNc1nccc(-c2c(-c3cccc(O)c3)nc3sccn23)n1)Nc1cccc(C(F)(F)F)c1 | -40.6% (active)

Row | SMILES | growth
21 | COc1ccc(/C=N/Nc2ccnc3cc(Cl)ccc23)cc1Cl | -71.9% (active)
22 | CO[C@@H](C(=O)N1Cc2[nH]nc(NC(=O)c3ccc(N4CCN(C)CC4)cc3)c2C1)c1ccccc1 | 50.7%
23 | COc1cc(/C=C/C(=O)c2ccc(NC(=O)CSc3nnc(-c4cc(-c5ccccc5)nc5ccccc45)n3-c3ccccc3)cc2)cc(OC)c1OC | 81.5%
24 | Cc1cccc(/C=C\C(=O)c2ccccc2)c1 | 105% and 99%
25 | CC1=C(Cl)C(=O)c2cc(C)ccc2C1=O | 95.2%
26 | N#CCCN1C/C(=C/c2ccc(Cl)cc2)C(=O)/C(=C/c2ccc(Cl)cc2)C1 | -66.5% (active)
27 | COC(=O)[C@]12CC[C@@H](C)[C@H](C)[C@@H]1C1=CC[C@@H]3[C@@]4(C)CC(=O)[C@H](OC(=O)c5ccco5)[C@@]5(C)COC(=C45)C[C@@]3(C)[C@]1(C)CC2 | 8.15% (active)
28 | O=C1CCCc2nc(Nc3ccc(S(=O)(=O)Nc4ccc([N+](=O)[O-])cc4)cc3)ncc21 | 99.8%
29 | O=C(Nc1ncc(Cc2ccccc2)s1)c1ccc2c(c1)OCCCO2 | 7.91% (active)
30 | CCC1=Cc2cc(OC)ccc2OC12C=Cc1cc(OC)ccc1O2 (stereo not given) | 69.6%
31 | CC(C)(C)n1nnnc1C(Nc1cccc2c1OCO2)c1cc2cccc3ccc4cccc1c4c32 (stereo not given) | 51.7%
32 | Nc1nccc(OCCO)n1 | 107%
33 | CC/C=C\CCC/C=C1/C(=O)C=C[C@@H]1C/C=C\CCCC(=O)O | 76.1%
34 | COc1cc(-c2nn(-c3ccc(NC(=O)NCCCNC(=O)c4ccccc4)cc3)cc2-c2ccncc2)ccc1Cl | 9.32% (active)
35 | COc1cc(C(=O)/C=C/c2c(C)n([O-])c3ccc(C)cc3[n+]2=O)cc(OC)c1OC | 30.3%
36 | N#CSCC1CC(O)(c2ccccc2)C(c2ccccc2)C(c2ccc(F)cc2)O1 (stereo not given) | -13.4% (active)
37 | Clc1nc(Cl)c2ncn(CCOCCn3cnc4c(Cl)nc(Cl)nc43)c2n1 | -72.3% (active)
38 | COc1ccc(C/C(C)=C(\c2ccc(Cl)cc2)c2ccc(OCCCN(C)C)cc2)cc1 | 59.7%
39 | CCn1c(Cc2ccccc2Nc2c(Cl)cccc2Cl)nnc1SCC(=O)NN1C(=O)/C(=C/c2cc(OC)c(O)c(OC)c2)SC1=S | -2.96% (active)
40 | CC(C)c1ccc(Nc2n[nH]c(=S)s2)cc1 | 107%
